# From PubChem
# Only some compounds are listed: those with a hit (about 0.4% of all), similar ones and a draw of the others.
# FMDV antiviral – Primary qHTS Assay for Foot and Mouth Disease Virus Antivirals against NCGC Sytravon and CBC Compound Libraries: Firefly Luciferase Signal. FMDV antiviral cell assay, firefly luciferase signal. Potency, µM (top dose mostly 57.5 µM), without a hit: at the highest dose activity change, negative = inhibition, most hits filed as inhibitors. 0.23% of 120,000 active; further: nearly all actives have a fitted effect of over 60% in size
# FMDV Renilla – Primary qHTS Assay for Foot and Mouth Disease Virus Antivirals against NCGC Sytravon and CBC Compound Libraries: Renilla Luciferase Signal; FMDV replicon cells, Renilla luciferase signal; Potency, µM (top dose mostly 57.5 µM), for the others: at the top dose activity change, negative = inhibition, most hits filed as inhibitors; 0.32% of 120,000 active; AID 1745857, 2022; further: nearly all actives have a fitted effect of over 55% in size
# An asterisk follows results filed as active; ? = inconclusive. The call rests on the fitted dose curve. On the % scale 0 is the no-effect control and ±100 the full control effect; potency means the concentration at half of the fitted maximal effect.
SMILES,FMDV antiviral,FMDV Renilla
CCOc1cc(C(=O)Nc2ccc(N3CCCC3)c(Cl)c2)cc(OCC)c1OCC,4%,14%
CCNc1nc2c(c(=O)n(C)c(=O)n2C)n1CC(O)COc1ccccc1 (configuration not stated),-1%,-11%
CC(c1ccccc1)N(C)C(=O)CSc1nc2ccccc2o1 (configuration not stated),69%,47%
CCOc1ccc(S(=O)(=O)N(CC(=O)Nc2cccc(C)c2)c2ccccc2)cc1,-8%,9%
CCN1CCN(C(C(=O)O)c2c[nH]c3cc(NC(=O)c4ccccc4)ccc23)CC1 (configuration not stated),13µM*,1%
CCOc1cc(OCC)cc(C(=O)Nc2ccc(N3CCN(C(=O)c4ccccc4C)CC3)cc2)c1,-7%,-7%
O=C(Nc1ccc(Oc2ccccc2)cc1)c1cccc(CN2CCCC2=O)c1,?,7.9µM*
COc1ccc2c(CC(=O)OCC(=O)c3ccccc3)coc2c1,8%,2%
C[C@H]1O[C@@H](O[C@H]2CC[C@]3(C=O)[C@H]4CC[C@]5(C)[C@H](C6=CC(=O)OC6)CC[C@]5(O)[C@@H]4CC[C@]3(O)C2)C[C@H](O)[C@@H]1O,?,0.25µM*
COc1ccc2sc(N(Cc3cccnc3)C(=O)c3cccs3)nc2c1,?,3.2µM*
O=C(CN1CCC(c2nc3ccccc3s2)CC1)NC(=O)Nc1ccc2c(c1)OCCO2,109%,-2%
CC1=C(C(=O)Nc2ccc(C)cc2C)C(c2ccc(C)cc2)NC(=S)N1 (configuration not stated),-6%,-4%
CCc1cc(=O)n(CC(=O)Nc2ccc(C(=O)OC)cc2)c(-c2ccccc2)n1,9%,-2%
Cc1ccc(/C=N/O)cc1,-7%,0%
COc1cccc(N2CCN(c3ncc4c(n3)CCN(Cc3ccc(Br)cc3)C4)CC2)c1,7.1µM*,4µM*
Cc1cccc(N(C)S(=O)(=O)c2ccc3oc(=O)ccc3c2)c1C,-12%,-11%
CCCn1c(CN(C)Cc2ccccc2)nc2c1c(=O)n(C)c(=O)n2C,35µM*,?
CCCCCCCCCCCCCCCC[N+](C)(C)C,-27%,-16%
CCOc1cc2c(cc1/C=C1\NC(=O)NC1=O)OCO2,18%,7%
CCc1cc(=O)oc2cc(C)cc(OCC(=O)NC3CC(C)(C)NC(C)(C)C3)c12,-10%,8%
COc1ccc(NC(=O)CSc2nc3nc(C)cc(C)n3n2)cc1,9%,-17%
Cc1cc(C)n(-c2nc3c(c(=O)n(CCc4ccccc4)c(=O)n3C)n2CCC(C)C)n1,?,5µM*
COc1ccc(-c2cc(C(F)(F)F)nc(S(=O)(=O)CCCC(=O)Nc3ccccc3C(F)(F)F)n2)cc1OC,-15%,-9%
N#CC1(NC(=O)CSc2c(Cl)cccc2Cl)CCCCC1,8%,87%
Cc1ccc(Cn2c(N3CCN(Cc4cccc5ccccc45)CC3)nc3c2c(=O)[nH]c(=O)n3C)cc1,-2%,0%
SMILES,FMDV antiviral,FMDV Renilla
COc1cc(Cl)c(NCC(=O)NC(C)(C#N)C(C)C)cc1OC (configuration not stated),3%,-3%
Cn1c(CCn2ccccc2=O)nc2cc(NS(=O)(=O)c3ccc(Cl)cc3)ccc21,-14%,6%
O=C(Nc1ccc(Br)cc1)c1ccc(F)c(S(=O)(=O)N2CCc3ccccc32)c1,11µM*,?
CC#CC[N+](C)(C)CCCCCCCCCCCC,13µM*,?
O=C(Nc1cccnc1)c1ccc(SC(F)(F)F)cc1,112%,-25%
NS(=O)(=O)c1ccc(NC(=O)c2ccc3c(c2)CCN3S(=O)(=O)c2ccccc2)cc1,-9%,65%
COc1ccc(OCCn2cc(C(C)=O)c3ccccc32)cc1,25µM*,?
CCOc1ccc(NC(=O)Nc2nnc(N(CC)c3ccccc3)s2)cc1,-2%,-4%
O=C(NCc1ccc(-c2nc3ccccc3s2)o1)c1ccc(F)cc1F,10%,-25%
COc1ccc(C(=O)/C(=C/c2ccccn2)c2nc3ccccc3o2)cc1,-102%,28µM*
c1ccc(CCOCC2CCNCC2)cc1,5%,7%
COCc1cccc(C(=O)NCCC(C)C)c1,136%,61%
CCc1ccccc1NC(=O)NCc1ccc2c(c1)CCN2C(=O)c1ccccc1,-21%,-16%
O=C(O)CC1C(=O)NCCN1Cc1ccccc1Cl (configuration not stated),9%,2%
Cc1cc(C)c2[nH]c(C)c(CN3CCC(C)CC3)c(=O)c2c1,0%,-10%
O=c1[nH]c(=O)n(Cc2ccccc2)c2c1C(C(F)(F)F)(C(F)(F)F)N=C(c1cccs1)N2,20µM*,?
CCOc1ccccc1CNCc1c(C(=O)O)n(Cc2ccccc2)c2cc(OC)ccc12,-21%,1%
Cc1ccccc1C(=O)NC12CC3CC(CC(C3)C1)C2,21%,37%
Clc1cccc(-c2noc(-c3ccc[nH]3)n2)c1,212%,21%
COc1ccc(CCNc2ncnc3onc(C)c23)c(OC)c1,?,0.89µM*
